The values that follow come from publication PMC7862700, “An all-to-all approach to the identification of sequence-specific readers for epigenetic DNA modifications on cytosine”.

Assay in all cases: DAPPL (digital affinity profiling via proximity ligation, sequencing); 10 mM Tris-HCl pH 7.5, 50 mM NaCl, 1 mM DTT, 4% glycerol, room temperature, 30 min; GST-TFs on glutathione beads, 16-mer random dsDNA library, 0.1% formaldehyde crosslink after washing; high values mean tight binding
For assay [1], the target named is T1, FLI1 (Homo sapiens, UniProt Q01543 1-452).
T1 sequence: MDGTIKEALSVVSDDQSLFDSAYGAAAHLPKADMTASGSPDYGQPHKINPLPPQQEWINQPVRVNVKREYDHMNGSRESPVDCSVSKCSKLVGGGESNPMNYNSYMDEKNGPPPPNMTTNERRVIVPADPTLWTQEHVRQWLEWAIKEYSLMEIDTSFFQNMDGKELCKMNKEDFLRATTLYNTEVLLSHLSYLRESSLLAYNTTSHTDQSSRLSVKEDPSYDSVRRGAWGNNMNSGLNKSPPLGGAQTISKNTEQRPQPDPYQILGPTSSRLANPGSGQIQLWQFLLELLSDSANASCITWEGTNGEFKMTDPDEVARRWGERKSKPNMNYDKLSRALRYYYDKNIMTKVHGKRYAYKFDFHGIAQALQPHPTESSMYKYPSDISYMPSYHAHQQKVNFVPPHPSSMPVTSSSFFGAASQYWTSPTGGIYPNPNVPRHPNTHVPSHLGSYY
Particulars: protein: recombinant; tags: N-terminal GST; dsDNA, one strand shown. Put shortly: (§1)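 Pools of DNA-barcoded human transcription factors, expressed in yeast as GST fusions on glutathione beads and combined with a tag-only sample, were incubated with 200 nmole of a 16-mer random double-stranded DNA library. Incubation took 30 min at room temperature in Tris/NaCl/DTT/glycerol buffer and was followed by washing, 0.1% formaldehyde crosslinking, proximity ligation (BsaI/T4 ligase, 1 h, 37 °C), PCR amplification and sequencing on an Illumina NextSeq500. Binding signal is the ratio of a hexamer's read frequency for a factor to its frequency for the tag-only sample.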

For assay [2], the target named is T2, ELK1 (Homo sapiens, UniProt P19419 1-428).
T2 sequence: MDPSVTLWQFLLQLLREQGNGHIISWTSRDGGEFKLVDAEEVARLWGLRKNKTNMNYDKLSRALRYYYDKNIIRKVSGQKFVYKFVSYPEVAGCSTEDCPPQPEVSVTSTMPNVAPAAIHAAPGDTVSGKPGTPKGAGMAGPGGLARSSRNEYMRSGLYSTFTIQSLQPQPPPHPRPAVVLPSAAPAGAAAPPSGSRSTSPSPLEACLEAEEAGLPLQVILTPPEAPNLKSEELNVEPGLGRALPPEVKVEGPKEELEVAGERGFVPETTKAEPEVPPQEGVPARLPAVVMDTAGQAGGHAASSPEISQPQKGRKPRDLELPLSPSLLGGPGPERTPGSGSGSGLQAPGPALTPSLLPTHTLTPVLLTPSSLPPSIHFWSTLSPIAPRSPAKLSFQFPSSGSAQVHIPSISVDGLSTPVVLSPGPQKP
The settings on record: protein: recombinant; tags: N-terminal GST; dsDNA, one strand shown. Put shortly: as §1

Assay [3] has as its target T3, GABPA (Homo sapiens, UniProt Q06546 1-454).
T3 sequence: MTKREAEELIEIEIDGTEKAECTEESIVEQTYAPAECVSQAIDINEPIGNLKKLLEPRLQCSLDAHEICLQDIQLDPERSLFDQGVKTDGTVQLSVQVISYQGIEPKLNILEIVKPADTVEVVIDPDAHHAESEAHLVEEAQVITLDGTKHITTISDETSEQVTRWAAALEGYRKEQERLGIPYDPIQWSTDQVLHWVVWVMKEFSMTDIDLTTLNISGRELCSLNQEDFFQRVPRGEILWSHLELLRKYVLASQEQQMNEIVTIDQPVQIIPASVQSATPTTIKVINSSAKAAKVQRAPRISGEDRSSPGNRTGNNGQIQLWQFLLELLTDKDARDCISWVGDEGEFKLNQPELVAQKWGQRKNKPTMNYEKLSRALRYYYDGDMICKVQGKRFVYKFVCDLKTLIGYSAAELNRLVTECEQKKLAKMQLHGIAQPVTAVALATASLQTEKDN
Particulars: protein: recombinant; tags: N-terminal GST; dsDNA, one strand shown. Put shortly: as §1

Assay [4] deals with T4, ERG (Homo sapiens, UniProt P11308 1-479).
T4 sequence: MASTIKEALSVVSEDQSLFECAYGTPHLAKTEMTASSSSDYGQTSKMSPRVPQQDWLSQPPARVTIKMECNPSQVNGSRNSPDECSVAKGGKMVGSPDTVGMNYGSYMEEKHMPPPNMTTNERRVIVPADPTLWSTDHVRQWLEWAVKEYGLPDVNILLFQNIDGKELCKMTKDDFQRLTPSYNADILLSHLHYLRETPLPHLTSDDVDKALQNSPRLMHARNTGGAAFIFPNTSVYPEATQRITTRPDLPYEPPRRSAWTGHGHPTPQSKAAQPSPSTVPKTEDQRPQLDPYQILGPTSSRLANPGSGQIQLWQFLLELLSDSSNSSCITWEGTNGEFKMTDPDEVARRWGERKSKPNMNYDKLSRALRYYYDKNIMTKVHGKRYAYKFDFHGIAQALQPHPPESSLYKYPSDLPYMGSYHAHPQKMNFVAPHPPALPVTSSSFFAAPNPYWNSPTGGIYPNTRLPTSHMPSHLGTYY
Particulars: protein: recombinant; tags: N-terminal GST; dsDNA, one strand shown. Put shortly: as §1

For assay [5], the target named is ELF1 (Homo sapiens, UniProt P32519 1-619). The settings on record: protein: recombinant; tags: N-terminal GST; dsDNA, one strand shown. Put shortly: as §1
For assay [6], the target named is T5, EHF (Homo sapiens, UniProt Q9NZC4 1-300).
T5 sequence: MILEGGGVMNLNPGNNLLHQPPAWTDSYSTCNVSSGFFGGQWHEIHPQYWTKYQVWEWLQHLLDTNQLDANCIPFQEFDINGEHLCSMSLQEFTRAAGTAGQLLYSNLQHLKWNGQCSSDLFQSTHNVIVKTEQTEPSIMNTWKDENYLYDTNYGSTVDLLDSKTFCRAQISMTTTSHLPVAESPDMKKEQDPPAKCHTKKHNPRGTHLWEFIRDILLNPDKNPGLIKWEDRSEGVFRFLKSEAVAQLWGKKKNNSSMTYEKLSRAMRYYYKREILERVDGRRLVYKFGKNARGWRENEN
The settings on record: protein: recombinant; tags: N-terminal GST; dsDNA, one strand shown. Put shortly: as §1

The target of assay [7] is SPI1 (Homo sapiens, UniProt P17947 1-270). Particulars: protein: recombinant; tags: N-terminal GST; dsDNA, one strand shown. Put shortly:
as §1

Assay [8] concerns the target SPIB (Homo sapiens, UniProt Q01892 1-262). The settings on record: protein: recombinant; tags: N-terminal GST; dsDNA, one strand shown. Put shortly: as §1
Assay [9] addresses T6, ELK3 (Homo sapiens, UniProt P41970 1-407).
T6 sequence: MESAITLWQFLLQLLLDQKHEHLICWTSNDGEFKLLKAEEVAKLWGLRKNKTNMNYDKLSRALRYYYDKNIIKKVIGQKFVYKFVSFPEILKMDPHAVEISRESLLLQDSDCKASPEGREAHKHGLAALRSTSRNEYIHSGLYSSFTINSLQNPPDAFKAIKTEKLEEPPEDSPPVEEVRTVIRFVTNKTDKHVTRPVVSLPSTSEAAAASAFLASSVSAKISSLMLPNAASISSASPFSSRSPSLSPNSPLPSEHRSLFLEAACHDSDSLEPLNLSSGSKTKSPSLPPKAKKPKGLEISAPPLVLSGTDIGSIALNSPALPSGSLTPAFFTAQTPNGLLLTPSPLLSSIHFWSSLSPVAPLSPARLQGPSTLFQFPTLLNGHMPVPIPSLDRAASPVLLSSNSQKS
Particulars: protein: recombinant; tags: N-terminal GST; dsDNA, one strand shown. Put shortly:
as §1

For assay [10], the target named is T7, FEV (Homo sapiens, UniProt Q99581 1-238).
T7 sequence: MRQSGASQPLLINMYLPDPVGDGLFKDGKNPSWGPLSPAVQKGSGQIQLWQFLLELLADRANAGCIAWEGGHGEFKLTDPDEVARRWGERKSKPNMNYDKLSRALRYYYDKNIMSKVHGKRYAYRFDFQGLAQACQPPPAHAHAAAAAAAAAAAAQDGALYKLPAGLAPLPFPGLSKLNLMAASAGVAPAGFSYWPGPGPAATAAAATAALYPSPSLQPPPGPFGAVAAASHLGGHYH
The settings on record: protein: recombinant; tags: N-terminal GST; dsDNA, one strand shown. An outline of the steps:
as §1

The target of assay [11] is ETV5 (Homo sapiens, UniProt P41161 1-510). Particulars: protein: recombinant; tags: N-terminal GST; dsDNA, one strand shown. An outline of the steps: as §1
Assay [12] has as its target HSF1 (Homo sapiens, UniProt Q00613 1-529). The settings on record: protein: recombinant; tags: N-terminal GST; chain copies: 3; dsDNA, one strand shown. An outline of the steps: as §1
Assay [13] has as its target T8, SPIC (Homo sapiens, UniProt Q8N5J4 1-248).
T8 sequence: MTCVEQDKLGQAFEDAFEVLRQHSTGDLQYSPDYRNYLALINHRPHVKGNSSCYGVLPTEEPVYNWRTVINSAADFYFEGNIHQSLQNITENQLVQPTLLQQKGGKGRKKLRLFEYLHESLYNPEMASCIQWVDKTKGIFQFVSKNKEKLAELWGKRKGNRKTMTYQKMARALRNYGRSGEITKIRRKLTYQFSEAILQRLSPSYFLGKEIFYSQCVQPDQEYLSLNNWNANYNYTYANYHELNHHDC
The settings on record: protein: recombinant; tags: N-terminal GST; dsDNA, one strand shown. An outline of the steps: as §1

Assay [14] addresses ELF4 (Homo sapiens, UniProt Q99607 1-663). The settings on record: protein: recombinant; tags: N-terminal GST; dsDNA, one strand shown. Put shortly: as §1
Assay [15] addresses T9, ELK4 (Homo sapiens, UniProt P28324-2 1-405).
T9 sequence: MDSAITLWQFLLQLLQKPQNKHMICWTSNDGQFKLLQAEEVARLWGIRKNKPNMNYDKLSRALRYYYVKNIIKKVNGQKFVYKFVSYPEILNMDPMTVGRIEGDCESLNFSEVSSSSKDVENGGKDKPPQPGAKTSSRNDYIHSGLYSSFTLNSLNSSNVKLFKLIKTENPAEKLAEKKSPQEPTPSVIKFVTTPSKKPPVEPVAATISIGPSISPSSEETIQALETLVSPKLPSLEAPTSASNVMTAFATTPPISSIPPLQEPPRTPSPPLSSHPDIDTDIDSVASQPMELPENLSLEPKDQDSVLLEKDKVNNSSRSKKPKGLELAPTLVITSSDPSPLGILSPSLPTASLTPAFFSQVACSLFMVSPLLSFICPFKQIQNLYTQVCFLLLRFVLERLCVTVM
Particulars: protein: recombinant; tags: N-terminal GST; dsDNA, one strand shown. Put shortly: as §1

For assay [16], the target named is T10, ETV2 (Homo sapiens, UniProt O00321 1-342).
T10 sequence: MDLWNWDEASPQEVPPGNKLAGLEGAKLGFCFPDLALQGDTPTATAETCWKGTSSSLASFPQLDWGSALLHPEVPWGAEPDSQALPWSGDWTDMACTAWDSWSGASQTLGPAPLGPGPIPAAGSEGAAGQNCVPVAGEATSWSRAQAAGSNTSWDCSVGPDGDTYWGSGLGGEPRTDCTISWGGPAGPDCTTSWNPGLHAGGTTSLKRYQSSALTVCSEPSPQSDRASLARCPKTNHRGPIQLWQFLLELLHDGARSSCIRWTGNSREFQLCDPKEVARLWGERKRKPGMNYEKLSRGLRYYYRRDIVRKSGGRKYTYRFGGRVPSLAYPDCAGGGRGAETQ
The settings on record: protein: recombinant; tags: N-terminal GST; dsDNA, one strand shown. Put shortly:
as §1

Assay [17] has as its target T11, ELF3 (Homo sapiens, UniProt P78545 1-371).
T11 sequence: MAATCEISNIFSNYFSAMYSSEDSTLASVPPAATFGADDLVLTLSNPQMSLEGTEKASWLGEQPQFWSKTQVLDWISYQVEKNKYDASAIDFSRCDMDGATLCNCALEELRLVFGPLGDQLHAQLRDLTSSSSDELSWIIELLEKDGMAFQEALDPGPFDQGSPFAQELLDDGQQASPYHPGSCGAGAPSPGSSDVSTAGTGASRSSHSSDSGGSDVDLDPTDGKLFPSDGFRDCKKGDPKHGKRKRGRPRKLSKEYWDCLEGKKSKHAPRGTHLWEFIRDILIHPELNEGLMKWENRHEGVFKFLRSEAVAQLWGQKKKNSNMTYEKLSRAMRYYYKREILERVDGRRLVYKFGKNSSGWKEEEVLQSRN
Particulars: protein: recombinant; tags: N-terminal GST; dsDNA, one strand shown. An outline of the steps:
as §1

Assay [18] concerns the target CRX (Homo sapiens, UniProt O43186 1-299). Particulars: protein: recombinant; tags: N-terminal GST; dsDNA, one strand shown. An outline of the steps:
as §1

For assay [19], the target named is ETV1 (Homo sapiens, UniProt P50549 1-477). Particulars: protein: recombinant; tags: N-terminal GST; dsDNA, one strand shown. An outline of the steps:
as §1

Sequence of HSF1 (Q00613 whole entry): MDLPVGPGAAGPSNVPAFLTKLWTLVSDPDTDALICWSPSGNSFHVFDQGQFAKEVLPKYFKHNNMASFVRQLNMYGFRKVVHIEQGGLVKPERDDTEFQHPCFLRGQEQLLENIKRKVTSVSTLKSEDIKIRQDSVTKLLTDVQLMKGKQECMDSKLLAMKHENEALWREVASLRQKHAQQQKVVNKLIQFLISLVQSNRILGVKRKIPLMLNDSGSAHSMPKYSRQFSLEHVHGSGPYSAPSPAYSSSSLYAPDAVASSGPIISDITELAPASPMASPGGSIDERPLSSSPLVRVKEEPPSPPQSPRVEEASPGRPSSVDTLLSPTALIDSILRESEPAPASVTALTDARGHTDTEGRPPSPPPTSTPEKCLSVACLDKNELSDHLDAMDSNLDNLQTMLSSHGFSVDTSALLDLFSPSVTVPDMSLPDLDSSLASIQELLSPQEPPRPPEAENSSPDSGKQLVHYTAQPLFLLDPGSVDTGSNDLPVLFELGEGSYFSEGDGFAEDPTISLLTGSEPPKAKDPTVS
Sequence of ETV1 (P50549 whole entry): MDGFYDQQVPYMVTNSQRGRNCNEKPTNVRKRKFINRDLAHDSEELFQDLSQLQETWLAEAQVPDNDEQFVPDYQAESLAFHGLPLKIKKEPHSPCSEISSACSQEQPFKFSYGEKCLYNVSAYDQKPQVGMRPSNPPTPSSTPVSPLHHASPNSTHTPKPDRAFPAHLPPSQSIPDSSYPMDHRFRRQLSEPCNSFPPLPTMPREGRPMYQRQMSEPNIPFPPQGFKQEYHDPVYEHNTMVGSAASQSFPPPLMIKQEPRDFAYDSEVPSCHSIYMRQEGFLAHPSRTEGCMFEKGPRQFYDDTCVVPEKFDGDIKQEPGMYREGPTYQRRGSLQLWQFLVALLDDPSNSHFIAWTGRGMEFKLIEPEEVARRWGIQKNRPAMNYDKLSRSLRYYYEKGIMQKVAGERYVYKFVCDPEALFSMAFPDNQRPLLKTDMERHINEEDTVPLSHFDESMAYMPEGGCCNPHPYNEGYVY
Sequence of SPIB (Q01892 whole entry): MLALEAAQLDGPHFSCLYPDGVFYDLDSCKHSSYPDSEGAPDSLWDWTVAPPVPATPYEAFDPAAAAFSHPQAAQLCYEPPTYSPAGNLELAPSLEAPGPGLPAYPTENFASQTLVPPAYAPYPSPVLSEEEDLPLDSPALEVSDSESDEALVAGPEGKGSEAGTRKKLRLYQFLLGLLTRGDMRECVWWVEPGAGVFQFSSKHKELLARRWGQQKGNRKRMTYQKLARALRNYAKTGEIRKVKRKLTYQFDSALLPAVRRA
Sequence of ETV5 (P41161 whole entry): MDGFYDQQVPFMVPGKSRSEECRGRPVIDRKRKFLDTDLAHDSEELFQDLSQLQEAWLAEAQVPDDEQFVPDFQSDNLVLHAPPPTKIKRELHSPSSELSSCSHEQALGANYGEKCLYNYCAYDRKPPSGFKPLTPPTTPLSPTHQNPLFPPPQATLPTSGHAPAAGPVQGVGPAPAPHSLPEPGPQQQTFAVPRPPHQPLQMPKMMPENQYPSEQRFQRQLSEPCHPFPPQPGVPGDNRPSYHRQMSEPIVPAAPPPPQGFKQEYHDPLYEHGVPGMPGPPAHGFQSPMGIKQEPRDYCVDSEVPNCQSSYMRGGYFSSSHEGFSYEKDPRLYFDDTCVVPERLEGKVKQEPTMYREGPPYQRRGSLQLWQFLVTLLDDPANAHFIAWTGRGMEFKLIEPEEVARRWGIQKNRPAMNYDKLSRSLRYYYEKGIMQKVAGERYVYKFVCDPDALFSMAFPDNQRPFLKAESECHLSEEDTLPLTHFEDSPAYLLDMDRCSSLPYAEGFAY
Sequence of CRX (O43186 whole entry): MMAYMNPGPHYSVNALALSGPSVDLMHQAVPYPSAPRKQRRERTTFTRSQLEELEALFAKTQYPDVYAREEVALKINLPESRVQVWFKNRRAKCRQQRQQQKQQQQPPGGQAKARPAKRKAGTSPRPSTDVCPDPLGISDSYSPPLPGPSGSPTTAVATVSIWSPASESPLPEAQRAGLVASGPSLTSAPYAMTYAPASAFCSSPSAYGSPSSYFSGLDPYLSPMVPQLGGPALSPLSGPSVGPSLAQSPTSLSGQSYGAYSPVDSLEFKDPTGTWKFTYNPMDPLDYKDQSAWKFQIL
Sequence of ELF1 (P32519 whole entry): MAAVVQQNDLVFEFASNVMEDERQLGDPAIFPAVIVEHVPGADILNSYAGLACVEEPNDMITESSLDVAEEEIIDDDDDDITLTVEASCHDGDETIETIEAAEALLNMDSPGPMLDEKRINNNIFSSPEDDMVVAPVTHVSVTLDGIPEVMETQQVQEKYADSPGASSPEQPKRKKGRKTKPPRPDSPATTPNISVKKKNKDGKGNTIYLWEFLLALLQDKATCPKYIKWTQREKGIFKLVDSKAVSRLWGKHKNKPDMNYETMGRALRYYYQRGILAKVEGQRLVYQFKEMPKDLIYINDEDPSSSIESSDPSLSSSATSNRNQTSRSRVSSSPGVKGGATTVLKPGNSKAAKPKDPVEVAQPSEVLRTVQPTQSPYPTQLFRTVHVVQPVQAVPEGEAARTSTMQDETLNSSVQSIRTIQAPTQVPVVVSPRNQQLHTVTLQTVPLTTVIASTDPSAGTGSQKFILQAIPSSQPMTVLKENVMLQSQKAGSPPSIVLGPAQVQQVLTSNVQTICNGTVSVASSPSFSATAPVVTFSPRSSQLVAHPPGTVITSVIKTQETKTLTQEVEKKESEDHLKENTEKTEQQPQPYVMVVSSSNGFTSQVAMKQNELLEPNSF
Sequence of ELF4 (Q99607 whole entry): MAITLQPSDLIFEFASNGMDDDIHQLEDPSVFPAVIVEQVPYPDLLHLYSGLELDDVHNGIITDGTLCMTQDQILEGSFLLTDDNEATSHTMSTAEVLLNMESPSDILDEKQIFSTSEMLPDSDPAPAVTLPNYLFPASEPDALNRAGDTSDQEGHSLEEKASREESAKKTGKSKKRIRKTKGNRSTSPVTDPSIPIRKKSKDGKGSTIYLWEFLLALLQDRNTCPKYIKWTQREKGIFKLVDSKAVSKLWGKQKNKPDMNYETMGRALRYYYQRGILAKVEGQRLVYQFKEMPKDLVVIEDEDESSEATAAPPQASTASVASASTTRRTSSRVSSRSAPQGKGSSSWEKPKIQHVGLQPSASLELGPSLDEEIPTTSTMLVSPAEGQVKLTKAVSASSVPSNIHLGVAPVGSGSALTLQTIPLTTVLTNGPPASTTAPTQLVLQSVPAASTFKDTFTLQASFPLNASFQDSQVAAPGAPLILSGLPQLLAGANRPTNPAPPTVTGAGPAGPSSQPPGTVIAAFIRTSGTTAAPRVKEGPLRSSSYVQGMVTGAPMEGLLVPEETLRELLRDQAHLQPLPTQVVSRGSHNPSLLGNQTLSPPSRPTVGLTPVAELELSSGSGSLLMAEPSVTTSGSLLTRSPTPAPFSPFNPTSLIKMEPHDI

Regarding GTCTTA, the binding signal is 1.1 fold enrichment (6-mer frequency, TF over GST control) in [1]; 1.14 fold enrichment (6-mer frequency, TF over GST control) in assay [2]; 1.08 fold enrichment (6-mer frequency, TF over GST control) in assay [3]; 1.06 fold enrichment (6-mer frequency, TF over GST control) in assay [4]; 1.11 fold enrichment (6-mer frequency, TF over GST control) in assay [5]; 1.08 fold enrichment (6-mer frequency, TF over GST control) in assay [6]. Besides, the binding signal is 1.14 fold enrichment (6-mer frequency, TF over GST control) in assay [7]; 1.14 fold enrichment (6-mer frequency, TF over GST control) in assay [8]; 1.06 fold enrichment (6-mer frequency, TF over GST control) in assay [9]; 1.07 fold enrichment (6-mer frequency, TF over GST control) in assay [10]; 1.14 fold enrichment (6-mer frequency, TF over GST control) in [11]; 1.35 fold enrichment (6-mer frequency, TF over GST control) in [12]. In addition, the binding signal in assay [13] is 1.07 fold enrichment (6-mer frequency, TF over GST control); in [14], 1.08 fold enrichment (6-mer frequency, TF over GST control); in assay [15], 1.04 fold enrichment (6-mer frequency, TF over GST control); in assay [16] it was 1.14 fold enrichment (6-mer frequency, TF over GST control); in assay [17], 1.16 fold enrichment (6-mer frequency, TF over GST control); in assay [18], 1.94 fold enrichment (6-mer frequency, TF over GST control). Further, the binding signal in [19] was 1.15 fold enrichment (6-mer frequency, TF over GST control).
